Reference: PubChem BioAssay (NCI)
The panel holds about 83,000 compounds, 20% with a hit somewhere; the sample as a whole holds those more often.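 Assay: single dose, 48 h. Readout: percent growth (0 = no net growth; negative = cell death). Active: <10.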 A number with no mark means an inactive call. Active and inactive are the calls of the source.

system: HOP-62 NSCLC; assay: NCI-60 one-dose screen, 48 h (100 = growth as untreated, 0 = no growth, -100 = all killed); settings: 10 µM unless noted

Row | SMILES | growth
1 | COC(=O)C1(CC(C)=O)NC(=S)NC(=O)C1C#N (centres undefined) | 104%
2 | O=Cc1ccc(Cl)c(Cl)c1 | 97%
3 | CC(=O)c1cc(O)ccc1O | 89.3%
4 | Nc1c(Br)cc(O)c2c1C(=O)c1ccccc1C2=O | 117%
5 | O=C1CSc2ccccc2N1 | 101%
6 | NC(=S)N/N=C/c1ccc(OC(=O)COc2ccccc2)cn1 | 57.9%
7 | CCOc1ccc2c(c1)c(C)cc(C)[n+]2CC | 80.7%
8 | CC1=CC(=Nc2ccc(N(C)C)cc2)C=C(C)C1=O | 86%
9 | COc1cc(CC#N)c([N+](=O)[O-])cc1OC | 113%
10 | CCC12OC(COc3ccccc3)CN1CCN2c1ccccc1 (centres undefined) | 98.9% [100 µM]
11 | C=CCOc1ccc(Cl)cc1Cl | 113%
12 | CCc1ccccc1C(=O)N(CC)CC | 103%
13 | Cc1ccc(S(=O)(=O)Oc2ccc3sc4c(CO)ccc(NCCN(C)C)c4c(=O)c3c2)cc1 | -68.3% [100 µM] (active)
14 | CCOC(=O)c1cc(C)[nH]c(=O)c1C#N | 97.3%
15 | CCN(CC)CCOC(=O)Nc1c(C(C)C)cccc1C(C)C | 104%
16 | N#CCCN1C(=O)CCC1C(=O)O (centres undefined) | 119%
17 | NNc1ncccn1 | 101%
18 | Cc1cc(=O)n(Nc2ccccc2)c(O)c1C#N | 86%
19 | CC(=O)N(C)N=Nc1ccc(C)cc1 | 95.8%

Row | SMILES | growth
20 | OCC1OC(n2ccc3c2ncn2ncnc32)C(O)C1O (centres undefined) | 37.3%
21 | CC(C)(C)[Si](C)(C)OCC1OC(n2cnc3c(N)ncnc32)CC1OS(C)(=O)=O (centres undefined) | 104%
22 | c1ccc(Oc2c3ccccc3nc3ccccc23)cc1 | 16.1%
23 | CN(C)c1ccc2c(N(C)C)cc(N(C)C)nc2c1 | 82.1%
24 | CC(C)N(CCCC#N)C(C)C | 98.6%
25 | COc1ccc(-c2csc(NC(=O)Nc3nc(-c4ccc(OC)cc4)cs3)n2)cc1 | 106%
26 | CCOC(OCC)C(=O)c1ccccc1 | 98.5%
27 | CC1CC(C)S(=O)(=O)C1 (centres undefined) | 115%
28 | Clc1cccc(Cl)c1C1CSc2ccccc2N=C1c1ccccc1 (centres undefined) | 84.6%
29 | CCOc1ccc(C(=O)O)cc1 | 105%
30 | CCN(CC)CCCC(C)NC(=S)N/N=C(\C)c1ccccn1 (centres undefined) | 45.4%
31 | C[n+]1cc2cc3c(cc2c2ccccc21)OCO3 | 33.7%
32 | Cc1cccc2ccccc12 | 102%
33 | Cn1c2ccccc2c2nnc(NCCCCO)nc21 | 81.6%
34 | Cc1nc(C)c(C(=O)O)cc1C(=O)O | 106%
35 | C/C(=N\Nc1ccc([N+](=O)[O-])cc1[N+](=O)[O-])c1ccc(Br)cc1 | 108%
36 | CC(=O)OC/C(C)=C\CC(C)COC(C)=O (centres undefined) | 96.9%
37 | CCOc1ccccc1NC(=O)CCl | 99.8%

system: NCI-H460 lung; assay: as above; settings: 10 µM unless noted

Row | SMILES | growth
38 | COC(=O)C1(CC(C)=O)NC(=S)NC(=O)C1C#N (centres undefined) | 134%
39 | O=Cc1ccc(Cl)c(Cl)c1 | 107%
40 | CC(=O)c1cc(O)ccc1O | 108%
41 | Nc1c(Br)cc(O)c2c1C(=O)c1ccccc1C2=O | 102%
42 | O=C1CSc2ccccc2N1 | 107%
43 | NC(=S)N/N=C/c1ccc(OC(=O)COc2ccccc2)cn1 | 83.5%
44 | CCOc1ccc2c(c1)c(C)cc(C)[n+]2CC | 109%
45 | CC1=CC(=Nc2ccc(N(C)C)cc2)C=C(C)C1=O | 102%
46 | COc1cc(CC#N)c([N+](=O)[O-])cc1OC | 106%
47 | CCC12OC(COc3ccccc3)CN1CCN2c1ccccc1 (centres undefined) | 106% [100 µM]
48 | C=CCOc1ccc(Cl)cc1Cl | 110%
49 | CCc1ccccc1C(=O)N(CC)CC | 104%
50 | Cc1ccc(S(=O)(=O)Oc2ccc3sc4c(CO)ccc(NCCN(C)C)c4c(=O)c3c2)cc1 | -83% [100 µM] (active)
51 | CCOC(=O)c1cc(C)[nH]c(=O)c1C#N | 114%
52 | CCN(CC)CCOC(=O)Nc1c(C(C)C)cccc1C(C)C | 128%
53 | N#CCCN1C(=O)CCC1C(=O)O (centres undefined) | 107%
54 | NNc1ncccn1 | 112%
55 | Cc1cc(=O)n(Nc2ccccc2)c(O)c1C#N | 105%
56 | CC(=O)N(C)N=Nc1ccc(C)cc1 | 116%

Row | SMILES | growth
57 | OCC1OC(n2ccc3c2ncn2ncnc32)C(O)C1O (centres undefined) | 26.5%
58 | CC(C)(C)[Si](C)(C)OCC1OC(n2cnc3c(N)ncnc32)CC1OS(C)(=O)=O (centres undefined) | 105%
59 | c1ccc(Oc2c3ccccc3nc3ccccc23)cc1 | 3.68% (active)
60 | CN(C)c1ccc2c(N(C)C)cc(N(C)C)nc2c1 | 82.7%
61 | CC(C)N(CCCC#N)C(C)C | 105%
62 | COc1ccc(-c2csc(NC(=O)Nc3nc(-c4ccc(OC)cc4)cs3)n2)cc1 | 84.7%
63 | CCOC(OCC)C(=O)c1ccccc1 | 99.7%
64 | CC1CC(C)S(=O)(=O)C1 (centres undefined) | 116%
65 | Clc1cccc(Cl)c1C1CSc2ccccc2N=C1c1ccccc1 (centres undefined) | 83.1%
66 | CCOc1ccc(C(=O)O)cc1 | 103%
67 | CCN(CC)CCCC(C)NC(=S)N/N=C(\C)c1ccccn1 (centres undefined) | 24.7%
68 | C[n+]1cc2cc3c(cc2c2ccccc21)OCO3 | 59.2%
69 | Cc1cccc2ccccc12 | 104%
70 | Cn1c2ccccc2c2nnc(NCCCCO)nc21 | 100%
71 | Cc1nc(C)c(C(=O)O)cc1C(=O)O | 112%
72 | C/C(=N\Nc1ccc([N+](=O)[O-])cc1[N+](=O)[O-])c1ccc(Br)cc1 | 99.2%
73 | CC(=O)OC/C(C)=C\CC(C)COC(C)=O (centres undefined) | 102%
74 | CCOc1ccccc1NC(=O)CCl | 97.3%
